# Screening results (PubChem BioAssay)
# Shown are actives, neighbours in structure and some others; about 19% of the full set was active somewhere.
# CHX counter = counter-screen hit for Shiga toxin inhibitors, cycloheximide; cell reporter, cycloheximide protein synthesis inhibition counterscreen; max response, %; 300,000 compounds, 12% hits; in the data active = max response mostly above about 13%, no sharp cut-off; inactive = mostly below about 14%; note: read at 38.3 µM for the half of the compounds with a filed dose; 0% is about no effect
# Shiga toxin inh = inhibitors of Shiga toxin in Vero cells; Vero cells, Shiga toxin protein synthesis inhibition reporter; inhibition, % at 38.7 µM; 290,000 compounds, 9.2% hits; AID 2315; in the data active = inhibition mostly above about 28%, no sharp cut-off; inactive = mostly below about 43%; note: 0% is about no effect
# Pf growth 96h = inhibits malaria parasite growth, 96 h; AID 504834; 320,000 compounds, 6.9% hits; Potency, µM (titrated, usually from 28.7 µM), for inactives: top-dose activity change, negative = inhibition, hits mostly inhibitors; P. falciparum luciferase reporter growth, 96 h; note: potency is the fitted concentration of half-maximal effect; % is set by controls: 0 for no effect and ±100 for the full control effect
#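 Plates of compound plus infected erythrocytes (2% hematocrit, 0.05% parasitemia final) incubate 96 hours, 37 C, 5% CO2. Detection reagent added; reduced luminescence from the parasites' luciferase reporter flags inhibition.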
# Pf growth 48h = inhibits P. falciparum growth in the first generation, 48 h. P. falciparum luciferase growth in erythrocytes, 48 h. Potency, µM (highest dose often 28.7 µM), for inactives: at the top dose activity change, negative = inhibition, hits mostly inhibitors. 310,000 compounds, 5.9% hits; note: potency is the fitted concentration of half-maximal effect; % is set by controls: 0 for no effect and ±100 for the full control effect
#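 Parasite viability was followed by luminescence of a genomically integrated firefly luciferase. Cultures held 0.1% parasitemia at 2% hematocrit (final), incubated under 5% CO2 at 37 C.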
# LASV entry inh = inhibitors of Lassa virus binding or cell entry; Lassa virus pseudotype entry inhibition, cell reporter; Potency, µM (top dose mostly 37.9 µM), for inactives: at the top dose activity change, negative = inhibition, most hits filed as inhibitors; 300,000 compounds, 1.2% hits; calls by dose curve; tested in HEK293 cells; note: potency is the fitted concentration of half-maximal effect; % is set by controls: 0 for no effect and ±100 for the full control effect; nearly all actives have a fitted effect of over 50% in size
# MARV entry inh = Marburg virus entry inhibition | Marburg virus pseudotyped entry inhibition, cell reporter | Potency, µM (doses to about 37.8 µM), for inactives: top-dose activity change, negative = inhibition, usual class: inhibitors | 300,000 compounds, 1.8% hits | AID 540276; calls by dose curve; tested in HEK293 cells; note: potency is the fitted concentration of half-maximal effect; % is set by controls: 0 for no effect and ±100 for the full control effect
# Starred values were filed as active, the others as inactive; ? = inconclusive; . = not tested or not shown; [ ] = remark or other dose. Unless noted, calls come from the whole dose curve; as a rule, active = well fitted inhibition curve with a large enough effect; inconclusive = small, poorly fitted or top-dose-only effect, or another doubt; inactive = no such curve, though single readings can be large or run the other way.
SMILES,CHX counter,Shiga toxin inh,Pf growth 96h,Pf growth 48h,LASV entry inh,MARV entry inh
Cc1ccc(CSc2nnc(Nc3ccc(C)cc3)s2)cc1,-1.3,-6.8,-28.0%,.,-1.4%,-3.4%
CCOC(=O)N1CCN(c2nc(SC)nc3sc4c(c23)CC(C)(C)OC4)CC1,-1.3,3.0,.,3.7µM*,3.4%,18.2%
CCCN(CC(=O)Nc1ccccc1C)C(=O)c1ccc(S(=O)(=O)N2CCCCCC2)cc1,-1.6,-23.5,?,?,2.5%,?
c1ccc(OCc2nnc(-c3ccccc3)o2)cc1,26.4*,117.8*,171.6%,102.8%,10.5%,12.0%[46.1 µM]
Cc1ccc(NC(=O)CNC2CCCCC2)cc1Cl,7.7,4.2,0.738µM*,?,.,.
C/C(=N\NC(=S)Nc1ccc(C)c(C)c1)c1ccc(N2CCOCC2)cc1,22.9*,24.3*,3.7µM*,11.7µM*,.,.
CCOC(=O)c1[nH]c(C)c(C(=O)OCC(=O)NCc2ccc(OC)c(OC)c2)c1C,.,.,?,-10.4%,.,.
COc1ccc(-n2c(C)cc(C(=O)COC(=O)Cn3cnc4ccccc43)c2C)cc1,1.1,-2.0,48.0%,13.1µM*,9.8%,-26.9%
Cn1cccc1CC(=O)N/N=C\c1ccccc1,7.2,11.2,28.3%,8.1%,27.6%,22.0%[46.1 µM]
Cn1c(SCc2nnc(-c3ccc(F)cc3)o2)nnc1C1COc2ccccc2O1 (configuration not stated),4.2,7.6,?,?,10.3%,12.2%
COc1ccc(COc2ccccc2C(N)=O)cc1F,33.2*,66.1*,37.0%,84.6%,-0.9%[46.1 µM],10.8%
CCOc1ccc(CNC(=O)C2CCN(S(=O)(=O)c3ccc4c(c3)CCCC(=O)N4)CC2)cc1,-4.9,-2.5,9.28µM*,9.28µM*,.,.
S=c1[nH]nc(-c2c[nH]c3ccccc23)o1,-8.8,-5.9,30.8%,35.1%,8.9%[46.1 µM],14.4%[46.1 µM]
Cc1ccc(C2=NN3C(=O)c4ccccc4C3C2)cc1 (configuration not stated),55.3*,56.6*,8.28µM*,?,.,.
Cc1ccc(-c2csc(NC(=O)CCCc3cccs3)n2)cc1,-0.7,1.6,-8.6%,4.8%,-7.3%,-7.0%
O=C(Cc1ccccc1)Nc1ccc(C(=O)NCc2ccccc2)cc1,5.2,9.6,?,-15.8%,-0.4%,1.0%
O=C(CN1CCCN(S(=O)(=O)c2ccc(F)cc2)CC1)Nc1ccccc1Br,-0.3,-6.6,8.1%,?,-8.7%,-17.2%
CCc1ccccc1NC(=O)/C(=C/c1ccco1)c1ccccc1,8.4,-3.6,1.85µM*,.,15.8µM*,?
O=C(NCCCN1CCOCC1)c1cc2cc(Br)ccc2oc1=O,-1.5,-6.3,-14.2%,23.3%,9.6%,10.4%
CCCSc1ncc(Cl)c(C(=O)Nc2sc(C(C)=O)c(C)c2C(=O)OCC)n1,.,.,.,.,2.7%[46.1 µM],-1.5%[46.1 µM]
COc1ccc(NC(=O)Nc2cc3oc4ccccc4c3cc2OC)cc1,9.6,-18.2,?,7.5%,-3.2%,2.7%
CC(C)OC(=O)C1C2C=CC3(CN(C(C)c4ccc(Br)cc4)C(=O)C13)O2 (configuration not stated),13.5,-17.9,10.4µM*,.,.,.
O=C(Cn1cncn1)N1CCN(c2ccc(F)cc2)CC1,-1.6,-0.7,1.0%,0.0%,0.3%[46.1 µM],-20.9%[46.1 µM]
COc1ccccc1N1CCN(S(=O)(=O)c2ccc3c(c2)CCCN3C(C)=O)CC1,.,.,.,.,-8.1%[46.1 µM],.
Cc1ccc(C(=O)CSc2nc3ccc(C(=O)NCCN4CCCCC4)cc3c(=O)[nH]2)cc1,4.8,-4.0,64.9%,42.7%,.,.
SMILES,CHX counter,Shiga toxin inh,Pf growth 96h,Pf growth 48h,LASV entry inh,MARV entry inh
COc1ccc(/C=N/Nc2nc3ccccc3c(=O)n2-c2ccccc2)cc1OC,20.6*,23.8,?,23.1%,?,?
COc1ccc(/C(N)=N/OC(=O)Cc2ccccc2[N+](=O)[O-])cc1,30.6*,40.5,13.1µM*,7.5%,-0.1%,?
CCN(CC)CCNC(=O)c1ccc2c(=O)n3nc(Nc4ccccc4OC)sc3nc2c1,.,.,.,.,-2.6%[46.1 µM],.
NC(=O)C1=CC2C3C=CC2(O)C(=O)OC3O1 (configuration not stated),.,.,.,.,7.08µM*,?
CCOC(=O)c1cnc(-c2ccccc2)nc1C(F)(F)F,51.9*,73.7*,-1.5%,0.1%,-13.5%,-1.7%[46.1 µM]
COC(=O)CN1C(=S)N(c2ccc(OC)cc2)C(=O)/C1=C/c1ccc(OC)cc1,6.5,-13.6,-0.9%,11.7µM*,?,2.2%[46.1 µM]
CN(CCC#N)C(=O)CSc1nnc(-c2c[nH]c3ccccc23)o1,11.0,14.7,-19.0%,1.5%,.,.
Cc1onc(-c2ccccc2)c1C(=O)c1ccccc1,-1.4,-7.1,105.3%,-0.8%,8.2%,6.7%[46.1 µM]
CC(C)CO/N=C1\C[C@@H](O)[C@@H](O)[C@@H]2[C@@H]3C(=O)N(c4ccc(F)cc4F)C(=O)[C@@H]3CC[C@@H]12,.,.,.,.,.,-10.3%[14.2 µM]
CN1CCN(c2ccc(Nc3c4ccccc4nc4ccccc34)cc2)CC1,-13.0,-14.3,.,.,.,.
Cc1ccc(/C=C/c2ccc(=O)n(Cc3ccc(Cl)cc3Cl)n2)cc1,17.7,1.6,?,-4.1%,9.5%,5.8%[46.1 µM]
CCC1Oc2ccccc2N(CC(=O)NCCN2C(C)CCCC2C)C1=O (configuration not stated),-2.0,-11.4,1.9%,-8.3%,-0.1%,-2.6%
Cc1cc2nc3c(=O)[nH]c(=O)nc-3n(CC(O)C(O)C(O)CO)c2cc1C (configuration not stated),.,.,7.57µM*,13.5µM*,.,.
O=C(/C=C/c1ccc([N+](=O)[O-])s1)N1CCCCC1,23.8*,16.5,?,?,?,8.91µM*
CS(=O)(=O)c1ccccc1-c1nc(-c2ccc([N+](=O)[O-])cc2)no1,4.8,14.4,14.8%,?,8.6%,1.6%[46.1 µM]
O=S(=O)(c1ccc(Cl)c(NC(=S)Nc2ccccc2N2CCOCC2)c1)N1CCOCC1,-5.8,-2.5,-27.2%,7.6%,-3.4%,-3.4%
O=C1/C(=C/c2ccc(N3CCCC3)cc2)NC(=S)N1C1CC1,19.0,23.6,-75.9%,.,?,?
CC1=C(C)CC(C(=O)NNC(=O)c2ccccc2)C(C(=O)O)C1 (configuration not stated),24.1*,79.1*,18.6%,21.4%,18.9%,-1.7%[46.1 µM]
COc1ccc(C2(c3ccc(OC)cc3)NC(=O)N(CC(=O)Nc3ccccc3C(F)(F)F)C2=O)cc1,1.6,-22.5,11.7µM*,?,?,-17.4%
CC(=O)Nc1ccc(NC(=O)c2ccccc2CCc2ccccc2)cc1,3.1,-10.0,18.2%,-12.6%,10µM*,?
O=C(Nc1cccc(Cl)c1)c1ccc(-n2cncn2)c([N+](=O)[O-])c1,13.9,15.3,?,11.7µM*,-20.2%,-20.5%
Cc1cc(C)cc(C(=O)N2CC(=O)Nc3ccccc32)c1,0.6,-14.0,.,?,?,?
c1ccc(Cn2cc(-c3cccnc3)cn2)cc1,.,.,78.0%,39.6%,.,.
Cc1ccc(C)c(S(=O)(=O)N2CC(=O)N(CCc3ccccc3)C(=O)C2)c1,-3.3,-9.6,-12.4%,-2.3%,?,?
